Measured values: PubChem BioAssay (EPA / NIEHS)
The source made the active and inactive calls. How the source made its calls: active means hit-call score of the fitted dose curve at least 0.9, where 1 is the maximum; inactive means score below 0.9.

What was measured:
Conditions in all cases: mRNA level, 48 h; actives raise or lower the signal
[1] = read-out: HGF (gene 3082); test: LTEA_HepaRG_HGF: Life Technologies and Expression Analysis (LTEA) Assay for Hepatocyte Growth Facto (HGF) using HepaRG (AID 2283505)
In short: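 Differentiated human HepaRG cells in serum-free induction medium were exposed in duplicate for 48 h to eight concentrations (top 100 uM, half-log steps, 0.5% DMSO). HGF mRNA was quantified by qRT-PCR, normalized to ACTB, GAPDH and POLR2A.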

[2] = read-out: Insulin Like Growth Factor 1 (IGF1), IGF1 (gene 3479); test: LTEA_HepaRG_IGF1: Life Technologies and Expression Analysis (LTEA) Assay for Insulin Like Growth Factor 1 (IGF1) using HepaRG (AID 2283506)
In short: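 HepaRG, plated 48 h, then switched to serum-free induction media; test chemical 8-pt half-log from 100 uM (0.5% DMSO), duplicate, 48 h. Lysis in RLT, TaqMan qRT-PCR, norm. ACTB/GAPDH/POLR2A. Bidirectional fit vs DMSO.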

[3] = read-out: Intercellular Adhesion Molecule 1 (ICAM1), ICAM1 (gene 3383); test: LTEA_HepaRG_ICAM1: Life Technologies and Expression Analysis (LTEA) Assay for Intercellular Adhesion Molecule 1 (ICAM1) using HepaRG (AID 2283507)
In short: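 Differentiated HepaRG cells in serum-free induction medium were exposed in duplicate for 48 h to eight half-log concentrations up to 100 uM in 0.5% DMSO. Transcript levels were measured by qRT-PCR normalized to ACTB, GAPDH and POLR2A; bidirectional fits relative to DMSO.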

[4] = read-out: Insulin-like growth factor-binding protein 1 (IGFBP1), IGFBP1 (gene 3484); test: LTEA_HepaRG_IGFBP1: Life Technologies and Expression Analysis (LTEA) Assay for Insulin-like growth factor-binding protein 1 (IGFBP1) using HepaRG (AID 2283508)
In short: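 Differentiated human HepaRG cells in serum-free induction medium were exposed in duplicate for 48 h to eight concentrations, top 100 uM with half-log dilutions, in 0.5% DMSO. Transcript levels came from qRT-PCR normalised to ACTB, GAPDH and POLR2A, fitted bidirectionally against DMSO.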

[5] = read-out: Interleukin 6 (IL6), IL6 (gene 3569); test: LTEA_HepaRG_IL6: Life Technologies and Expression Analysis (LTEA) Assay for Interleukin 6 (IL6) using HepaRG (AID 2283509)
In short: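 HepaRG, ~100,000 cells/well, 48 h pre-culture; serum-free induction medium; cmpd 8-pt half-log from 100 uM, 0.5% DMSO, duplicate, 48 h. Lysis in RLT, TaqMan qRT-PCR; gain or loss vs DMSO.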

[6] = read-out: Interleukin 6 Receptor (IL6R), IL6R (gene 3570); test: LTEA_HepaRG_IL6R: Life Technologies and Expression Analysis (LTEA) Assay for Interleukin 6 Receptor (IL6R) using HepaRG (AID 2283510);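 on AC50: TaqMan qRT-PCR signal normalized to ACTB GAPDH and POLR2A housekeeping genes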
In short: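 Readout is IL6R transcript level by TaqMan qRT-PCR, normalized to three housekeeping genes and fitted bidirectionally against 0.5% DMSO controls. Human HepaRG cells received chemicals for 48 h in serum-free induction medium, highest concentration 100 uM.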

[7] = read-out: Potassium channel subfamily K member 1 (KCNK1), KCNK1 (gene 3775); test: LTEA_HepaRG_KCNK1: Life Technologies and Expression Analysis (LTEA) Assay for Potassium channel subfamily K member 1 (KCNK1) using HepaRG (AID 2283511)
In short: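 Gain or loss of KCNK1 mRNA is the read-out, quantified by qRT-PCR against three housekeeping genes after 48 h chemical treatment of human HepaRG liver cells. Concentrations ran from 100 uM downward in half-log steps, vehicle 0.5% DMSO.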

[8] = read-out: Keratin 19 (KRT19), KRT19 (gene 3880); test: LTEA_HepaRG_KRT19: Life Technologies and Expression Analysis (LTEA) Assay for Keratin 19 (KRT19) using HepaRG (AID 2283512)
In short: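 Differentiated human HepaRG cells, plated 48 h, were exposed in duplicate for 48 h in serum-free induction medium to eight half-log concentrations up to 100 uM in 0.5% DMSO. KRT19 mRNA was quantified by qRT-PCR, normalized to ACTB, GAPDH and POLR2A, and fitted bidirectionally versus DMSO.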

[9] = read-out: JUN Transcription Factor, JUN (gene 3725); test: LTEA_HepaRG_JUN: Life Technologies and Expression Analysis (LTEA) Assay for JUN Transcription Factor using HepaRG (AID 2283513)
In short: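 Cells plated 48 h, medium switched to serum-free induction medium, then dosed 48 h (100 uM top, half-log dilutions, 0.5% DMSO). RNA isolated; JUN measured by qRT-PCR against three housekeeping genes; gain or loss fitted relative to DMSO.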

[10] = read-out: Lipase C (LIPC), LIPC (gene 3990); test: LTEA_HepaRG_LIPC: Life Technologies and Expression Analysis (LTEA) Assay for Lipase C (LIPC) using HepaRG (AID 2283514)
In short: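 Read-out is LIPC transcript level by TaqMan qRT-PCR, normalized to three housekeeping genes, after 48 h chemical treatment of human HepaRG liver cells. Curves span eight concentrations topping at 100 uM; activity in either direction scored relative to 0.5% DMSO.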

Measured: AC50

O=C(O)C(F)(F)C(F)(F)C(F)(F)C(F)(F)C(F)(F)C(F)(F)C(F)(F)C(F)(F)F
active: [1] 50 µM | [2] 77 µM | [3] 78.7 µM | [4] 86.1 µM | [5] 78.6 µM | [7] 76 µM | [8] 66.6 µM | [9] 68.2 µM | [10] 94.5 µM
inactive: [6]

Clc1ccc(C(Cl)(Cl)Cl)cc1
inactive: [1] | [2] | [3] | [4] | [5] | [6] | [7] | [9] | [10]

CN(C)CCO
inactive: [1] | [2] | [3] | [4] | [5] | [6] | [7] | [9] | [10]

Clc1ccc(Cl)cc1
inactive: [1] | [2] | [3] | [4] | [5] | [6] | [7] | [8] | [9] | [10]

Cc1ccc(O)c(C)c1
inactive: [1] | [2] | [3] | [4] | [5] | [6] | [7] | [9] | [10]

CCNc1nc(NC(C)C)nc(SC)n1
active: [2] 33.2 µM | [6] 11.7 µM | [8] 32.8 µM | [10] 61.1 µM
inactive: [1] | [3] | [4] | [5] | [7] | [9]

Clc1ccc(C(c2ccccc2Cl)C(Cl)(Cl)Cl)cc1 (centres undefined)
inactive: [1] | [3] | [4] | [5] | [6] | [7] | [9]
active: [2] 31.3 µM | [8] 20.4 µM | [10] 84.4 µM

CCC(=O)O[C@H]1CC[C@H]2[C@@H]3CCC4=CC(=O)CC[C@]4(C)[C@H]3CC[C@]12C
active: [5] 33.1 µM
inactive: [1] | [2] | [3] | [4] | [6] | [7] | [9] | [10]

C=CC(N)=O
inactive: [1] | [2] | [3] | [4] | [6] | [7] | [8] | [9] | [10]

O=S(=O)(O)C(F)(F)C(F)(F)C(F)(F)C(F)(F)F
inactive: [1] | [2] | [3] | [4] | [5] | [6] | [7] | [9] | [10]

CCCCCCCCCc1ccc(O)cc1
inactive: [1] | [2] | [3] | [4] | [6] | [7] | [8] | [9] | [10]

Cc1ccccc1[N+](=O)[O-]
inactive: [1] | [2] | [3] | [4] | [6] | [7] | [8] | [9] | [10]

Cc1cc2c3c(c1)C(c1ccccc1)=N[C@@H](NC(=O)c1ccncc1)C(=O)N3CC2
active: [2] 39.3 µM | [9] 50 µM | [10] 34.9 µM
inactive: [1] | [3] | [4] | [5] | [6] | [7]

Cc1ccccc1O
inactive: [1] | [2] | [3] | [4] | [5] | [6] | [7] | [9] | [10]

C1CC2OC2CC1C1CO1 (centres undefined)
inactive: [1] | [2] | [3] | [4] | [6] | [7] | [8] | [9] | [10]
